# The supplement of paper PMC11732987, “Enantioselective OTUD7B fragment discovery through chemoproteomics screening and high-throughput optimisation” (Communications Chemistry, 2025)
# Unmarked numbers belong to inactive results.
# Compound: CN(Cc1cccc(OCc2ccccc2C)c1)C(=O)CCl
# Assay: log2 ratio of Biotin-Ahx-Ub-VS probe labelling (compound/DMSO); higher = less target engagement, active = hit call of the paper (q ≤ 0.05, log2 ratio ≤ -1)
# Conditions: compound concentration: 50uM; treatment time: 3 h
# Procedure: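 Round 2 competitive ABPP in HEK293T lysate. Purified HTC-D2B compounds were tested at 50 and 200 µM for 3 h, followed by Biotin-Ahx-Ub-VS enrichment and diaPASEF LC-MS/MS. Values are the average log2 ratio (compound/DMSO) from an unpaired t-test (n=3 treated, n=26 DMSO).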
# Sequence of UniProt P15374 (P15374 whole entry): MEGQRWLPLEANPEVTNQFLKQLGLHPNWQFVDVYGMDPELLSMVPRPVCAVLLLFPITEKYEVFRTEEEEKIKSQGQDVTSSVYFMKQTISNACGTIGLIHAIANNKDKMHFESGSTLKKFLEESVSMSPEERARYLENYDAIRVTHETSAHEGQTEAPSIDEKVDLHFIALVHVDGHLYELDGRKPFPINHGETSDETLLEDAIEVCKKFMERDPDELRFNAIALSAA
# Sequence of UniProt P62068 (P62068 whole entry): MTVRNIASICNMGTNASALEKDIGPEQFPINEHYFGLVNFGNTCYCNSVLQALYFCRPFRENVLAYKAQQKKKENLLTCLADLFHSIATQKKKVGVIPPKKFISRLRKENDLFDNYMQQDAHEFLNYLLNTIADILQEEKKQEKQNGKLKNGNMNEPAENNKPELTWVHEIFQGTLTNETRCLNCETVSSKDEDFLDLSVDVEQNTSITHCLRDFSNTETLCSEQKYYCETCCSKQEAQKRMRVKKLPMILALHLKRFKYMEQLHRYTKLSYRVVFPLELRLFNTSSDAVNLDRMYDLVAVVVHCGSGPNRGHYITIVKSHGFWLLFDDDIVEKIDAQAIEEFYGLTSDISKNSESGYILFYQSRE
# Sequence of UniProt O94966 (O94966 whole entry): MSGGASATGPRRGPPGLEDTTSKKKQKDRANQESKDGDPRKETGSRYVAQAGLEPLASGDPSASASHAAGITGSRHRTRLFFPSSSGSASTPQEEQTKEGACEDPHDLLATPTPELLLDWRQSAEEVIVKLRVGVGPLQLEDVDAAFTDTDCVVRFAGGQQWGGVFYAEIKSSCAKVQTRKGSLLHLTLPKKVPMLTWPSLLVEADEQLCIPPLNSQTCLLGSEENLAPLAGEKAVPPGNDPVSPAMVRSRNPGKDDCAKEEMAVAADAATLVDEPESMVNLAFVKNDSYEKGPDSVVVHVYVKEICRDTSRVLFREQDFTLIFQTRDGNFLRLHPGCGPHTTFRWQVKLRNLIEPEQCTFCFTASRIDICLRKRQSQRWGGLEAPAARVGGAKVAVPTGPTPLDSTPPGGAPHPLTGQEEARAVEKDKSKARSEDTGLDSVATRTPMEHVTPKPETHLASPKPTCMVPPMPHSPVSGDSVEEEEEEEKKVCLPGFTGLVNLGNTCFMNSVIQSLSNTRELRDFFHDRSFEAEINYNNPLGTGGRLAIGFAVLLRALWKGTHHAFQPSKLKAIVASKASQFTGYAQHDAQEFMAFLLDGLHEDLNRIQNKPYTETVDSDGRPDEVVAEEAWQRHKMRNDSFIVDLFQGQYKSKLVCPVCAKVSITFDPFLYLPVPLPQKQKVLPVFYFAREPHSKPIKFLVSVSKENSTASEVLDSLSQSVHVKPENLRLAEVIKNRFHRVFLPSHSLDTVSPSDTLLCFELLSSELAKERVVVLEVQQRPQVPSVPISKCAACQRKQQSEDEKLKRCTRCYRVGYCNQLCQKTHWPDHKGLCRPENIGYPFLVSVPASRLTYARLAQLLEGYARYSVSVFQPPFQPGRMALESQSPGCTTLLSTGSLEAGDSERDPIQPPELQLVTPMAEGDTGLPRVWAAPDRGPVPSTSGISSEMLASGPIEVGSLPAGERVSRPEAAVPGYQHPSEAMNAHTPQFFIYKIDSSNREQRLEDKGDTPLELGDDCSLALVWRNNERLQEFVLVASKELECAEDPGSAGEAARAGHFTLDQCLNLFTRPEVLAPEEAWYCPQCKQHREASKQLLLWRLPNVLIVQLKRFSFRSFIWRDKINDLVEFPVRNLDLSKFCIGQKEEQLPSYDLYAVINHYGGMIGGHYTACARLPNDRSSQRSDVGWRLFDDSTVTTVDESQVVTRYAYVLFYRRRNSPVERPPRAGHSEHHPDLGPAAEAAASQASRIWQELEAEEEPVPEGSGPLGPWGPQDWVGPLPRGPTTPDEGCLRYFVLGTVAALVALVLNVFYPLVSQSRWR
# Sequence of UniProt Q4G0A6 (Q4G0A6 whole entry): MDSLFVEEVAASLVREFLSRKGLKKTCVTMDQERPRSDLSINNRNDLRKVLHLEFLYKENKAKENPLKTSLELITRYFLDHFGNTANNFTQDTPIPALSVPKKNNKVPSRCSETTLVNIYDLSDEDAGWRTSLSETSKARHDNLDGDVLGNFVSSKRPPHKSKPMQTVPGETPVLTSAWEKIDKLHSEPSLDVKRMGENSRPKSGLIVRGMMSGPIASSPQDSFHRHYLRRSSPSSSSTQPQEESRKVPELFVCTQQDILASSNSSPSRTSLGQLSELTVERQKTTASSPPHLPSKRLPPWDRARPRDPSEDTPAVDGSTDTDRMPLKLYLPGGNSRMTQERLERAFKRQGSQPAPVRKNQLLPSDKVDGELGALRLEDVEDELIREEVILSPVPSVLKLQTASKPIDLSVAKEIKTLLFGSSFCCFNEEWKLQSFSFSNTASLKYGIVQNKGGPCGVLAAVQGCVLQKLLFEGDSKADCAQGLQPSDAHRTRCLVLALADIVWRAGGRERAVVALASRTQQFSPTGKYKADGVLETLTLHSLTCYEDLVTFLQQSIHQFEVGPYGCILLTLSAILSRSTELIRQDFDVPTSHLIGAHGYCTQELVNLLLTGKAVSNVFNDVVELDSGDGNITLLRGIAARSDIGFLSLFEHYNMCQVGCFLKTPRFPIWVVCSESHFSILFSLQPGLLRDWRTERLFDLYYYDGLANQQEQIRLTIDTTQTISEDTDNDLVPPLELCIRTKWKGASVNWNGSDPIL
# Sequence of UniProt Q5T2D3 (Q5T2D3 whole entry): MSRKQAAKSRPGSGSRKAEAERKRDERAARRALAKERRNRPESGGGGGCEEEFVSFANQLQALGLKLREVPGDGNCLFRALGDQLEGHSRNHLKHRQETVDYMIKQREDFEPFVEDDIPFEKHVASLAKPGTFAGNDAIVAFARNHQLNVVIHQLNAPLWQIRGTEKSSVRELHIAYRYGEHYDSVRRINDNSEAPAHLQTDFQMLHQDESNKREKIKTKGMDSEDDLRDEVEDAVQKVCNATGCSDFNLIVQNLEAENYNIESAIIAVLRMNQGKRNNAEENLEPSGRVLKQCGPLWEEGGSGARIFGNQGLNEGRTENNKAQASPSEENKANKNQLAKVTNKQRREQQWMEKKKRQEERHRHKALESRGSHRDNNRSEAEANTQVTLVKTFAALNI
# Sequence of UniProt O00303 (O00303 whole entry): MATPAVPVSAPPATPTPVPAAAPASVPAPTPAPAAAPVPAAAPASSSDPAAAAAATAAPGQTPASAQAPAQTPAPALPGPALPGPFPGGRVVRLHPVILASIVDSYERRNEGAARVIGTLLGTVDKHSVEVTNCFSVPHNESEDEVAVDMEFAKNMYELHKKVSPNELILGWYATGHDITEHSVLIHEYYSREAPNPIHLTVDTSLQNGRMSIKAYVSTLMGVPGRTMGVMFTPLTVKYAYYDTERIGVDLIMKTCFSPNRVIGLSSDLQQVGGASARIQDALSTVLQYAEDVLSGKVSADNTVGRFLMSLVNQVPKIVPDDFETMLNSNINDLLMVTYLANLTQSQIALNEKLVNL
# Sequence of UniProt Q96JH7 (Q96JH7 whole entry): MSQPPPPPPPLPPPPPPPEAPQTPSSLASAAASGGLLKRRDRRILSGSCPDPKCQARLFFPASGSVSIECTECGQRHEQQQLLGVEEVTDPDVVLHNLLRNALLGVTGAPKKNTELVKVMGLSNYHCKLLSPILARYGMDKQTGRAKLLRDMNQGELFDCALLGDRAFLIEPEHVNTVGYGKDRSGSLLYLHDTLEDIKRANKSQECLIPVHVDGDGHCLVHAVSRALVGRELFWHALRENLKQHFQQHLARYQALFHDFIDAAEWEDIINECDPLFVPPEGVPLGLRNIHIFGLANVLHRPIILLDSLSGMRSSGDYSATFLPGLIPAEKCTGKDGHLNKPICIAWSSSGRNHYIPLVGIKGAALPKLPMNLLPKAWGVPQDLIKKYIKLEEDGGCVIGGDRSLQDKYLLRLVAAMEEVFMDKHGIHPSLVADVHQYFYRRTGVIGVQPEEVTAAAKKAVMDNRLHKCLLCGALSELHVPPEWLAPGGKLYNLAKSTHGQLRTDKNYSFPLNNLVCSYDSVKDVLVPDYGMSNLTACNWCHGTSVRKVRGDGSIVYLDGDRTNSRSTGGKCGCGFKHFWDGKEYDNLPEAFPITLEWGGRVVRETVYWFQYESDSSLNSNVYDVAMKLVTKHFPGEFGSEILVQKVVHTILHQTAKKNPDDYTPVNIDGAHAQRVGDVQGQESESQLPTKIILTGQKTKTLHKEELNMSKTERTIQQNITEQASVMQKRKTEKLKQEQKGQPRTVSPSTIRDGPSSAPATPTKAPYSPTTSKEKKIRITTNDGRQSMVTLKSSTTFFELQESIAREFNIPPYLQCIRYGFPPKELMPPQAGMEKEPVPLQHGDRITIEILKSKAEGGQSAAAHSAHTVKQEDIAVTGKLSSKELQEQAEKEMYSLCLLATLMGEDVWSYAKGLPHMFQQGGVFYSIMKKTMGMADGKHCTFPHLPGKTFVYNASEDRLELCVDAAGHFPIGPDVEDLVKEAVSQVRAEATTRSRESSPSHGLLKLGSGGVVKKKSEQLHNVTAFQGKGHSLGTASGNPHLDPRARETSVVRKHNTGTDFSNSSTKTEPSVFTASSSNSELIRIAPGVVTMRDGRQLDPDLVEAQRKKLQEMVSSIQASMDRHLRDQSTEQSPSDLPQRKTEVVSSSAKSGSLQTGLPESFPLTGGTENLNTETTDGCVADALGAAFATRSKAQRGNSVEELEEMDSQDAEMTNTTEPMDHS
# Sequence of UniProt O75317 (O75317 whole entry): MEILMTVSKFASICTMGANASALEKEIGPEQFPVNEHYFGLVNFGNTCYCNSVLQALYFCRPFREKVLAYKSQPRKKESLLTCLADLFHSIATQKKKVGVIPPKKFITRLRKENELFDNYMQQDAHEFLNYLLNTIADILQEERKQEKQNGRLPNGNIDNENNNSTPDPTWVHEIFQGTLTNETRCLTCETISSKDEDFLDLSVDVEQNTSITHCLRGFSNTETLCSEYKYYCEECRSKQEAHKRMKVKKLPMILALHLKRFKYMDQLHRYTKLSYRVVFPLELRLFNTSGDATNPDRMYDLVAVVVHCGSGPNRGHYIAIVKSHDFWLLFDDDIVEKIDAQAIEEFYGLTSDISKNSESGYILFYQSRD
row,Target,log2 ratio of Biotin-Ahx-Ub-VS probe labelling
1,OTUD4 (UniProt Q01804),-0.447
2,OTUB1 (UniProt Q96FW1),-0.366
3,UCHL5 (UniProt Q9Y5K5),-0.735
4,USP22 (UniProt Q9UPT9),-0.278
5,MINDY4 (UniProt Q4G0A6),0.702
6,USP5 (UniProt P45974),-0.113
7,UCHL1 (UniProt P09936),-0.437
8,VCPIP1 (UniProt Q96JH7),-0.755
9,USP28 (UniProt Q96RU2),-0.572
10,UCHL3 (UniProt P15374),-0.479
11,OTUD6B (UniProt Q8N6M0),-0.59
12,USP34 (UniProt Q70CQ2),0.154
13,UniProt P51784,-0.394
14,USP14 (UniProt P54578),-0.544
15,UniProt Q5T2D3,-0.549
16,USP36 (UniProt Q9P275),-0.207
17,USP46 (UniProt P62068),-0.515
18,USP12 (UniProt O75317),-0.484
19,USP19 (UniProt O94966),-1 (active)
20,EIF3F (UniProt O00303),-0.201

# Same assay, conditions: compound concentration: 200uM; treatment time: 3 h
row,Target,log2 ratio of Biotin-Ahx-Ub-VS probe labelling
1,OTUD4 (UniProt Q01804),-0.51
2,OTUB1 (UniProt Q96FW1),0.0592
3,UCHL5 (UniProt Q9Y5K5),-1.33 (active)
4,USP22 (UniProt Q9UPT9),-0.429
5,MINDY4 (UniProt Q4G0A6),0.585
6,USP5 (UniProt P45974),-0.0873
7,UCHL1 (UniProt P09936),-0.268
8,VCPIP1 (UniProt Q96JH7),-1.2 (active)
9,USP28 (UniProt Q96RU2),-0.911
10,UCHL3 (UniProt P15374),-0.262
11,OTUD6B (UniProt Q8N6M0),-0.817
12,USP34 (UniProt Q70CQ2),-0.582
13,UniProt P51784,-0.417
14,USP14 (UniProt P54578),-0.62
15,UniProt Q5T2D3,-0.332
16,USP36 (UniProt Q9P275),-0.146
17,USP46 (UniProt P62068),-0.89
18,USP12 (UniProt O75317),-0.602
19,USP19 (UniProt O94966),-1.76 (active)
20,EIF3F (UniProt O00303),0.0399
